Results on 37 compounds are retold here after the supplement of paper PMC8699584.

Values joined by “and” are separate entries in the source; they are usually repeats but may differ in a detail not shown here. Identical values can stand only once. Counter-ions that a name gives are not always drawn. ± gives the standard deviation of the averaged measurements.

For one assay, the system named is Molm13. Briefly: cell viability relative to DMSO control (bortezomib = 0%); higher = less growth inhibition. Particulars: 10 nM; 72 h. In a few lines:
(§1)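 Cell viability was assessed by CellTiter-Glo luminescence. Acute myeloid leukemia cells were seeded at 1000 cells per well in 50 µL on a 384-well library of 679 compounds at a single 10 nM dose for 72 h. Per-plate linear regression set DMSO-treated cells at 100% and positive-control-treated cells at 0%.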
Regarding `Cc1nc(Nc2ncc(C(=O)Nc3c(C)cccc3Cl)s2)cc(N2CCN(CCO)CC2)n1` [Dasatinib], the cell viability – broadly, a read-out of living cells in per cent, often relative to untreated cells – was determined as 111 ± 29%. On to `O=C1NC(=O)C(=Cc2ccc(-c3ccc(F)cc3)o2)S1` (stereo in doubt), for which the cell viability came to 106 ± 12%.

Consider `O=C(Nc1ccc2[nH]nc(-c3ccncc3)c2c1)[C@@H]1CCN(CC(=O)N2CCN(c3ccc(-c4ncccn4)cc3)CC2)C1`, for which the cell viability amounted to 92 ± 12%.

The subject of a further assay is Mv4-11. The description is as above. As to conditions: 10 nM; 72 h. The gist of the method:
as §1
For `COc1cc2ncnc(Nc3ccc(O)cc3)c2cc1OC` [Janex 1], the cell viability came to 111 ± 5.3%.

As for `Cn1cnc2c(NCc3ccccc3)nc(NCCO)nc21` [Olomoucine], the cell viability was 104.2 ± 1%. Take `Cc1ccc(NC(=O)c2ccc(CN3CCN(C)CC3)cc2)cc1Nc1nc(-c2cccnc2)cs1` [Masitinib (AB1010)]: the cell viability came to 116 ± 26%. On the same count and under the same terms, to `C=CCn1c(=O)c2cnc(Nc3ccc(N4CCN(C)CC4)cc3)nc2n1-c1cccc(C(C)(C)O)n1` belongs 95.2 ± 2.1%; to `CC(C)Oc1ccc(C(=O)N[C@H](CNC(=O)CN(C)C)Cc2ccc(-c3cn4cccc([C@H](C)O)c4n3)cc2)cc1Cl`, 121 ± 9.3%; to `CCS(=O)(=O)N1CC(CC#N)(n2cc(-c3ncnc4[nH]ccc34)cn2)C1` [Baricitinib†(Phosphate)], 115 ± 5.4%. With `O=c1cc(N2CCOCC2)oc2c(-c3cccc4c3sc3ccccc34)cccc12`, the cell viability is 108 ± 8.2%. Take `N#CC(c1ccnc(NCCc2cccnc2)n1)c1nc2ccccc2s1` (configuration not stated): the cell viability is 109 ± 28%. On the same count and under the same terms, the figure for `COC(=O)C1=CC[C@@]23CC[C@@H]([C@@](C)(/C=C/C=C(\C)C(=O)O)OC2=O)[C@@]3(OC(C)=O)CC1` [Pseudolaric Acid B] is 104 ± 11%; for `CC1(C)OC(=O)C=C[C@]2(C)[C@H]3CC[C@@]4(C)[C@H](c5ccoc5)OC(=O)[C@H]5O[C@]54[C@]3(C)C(=O)C[C@@H]12` [Obacunone] it is 109 ± 19%. In the case of `CN(c1ccccc1CNc1nc(Nc2ccc3c(c2)CC(=O)N3)ncc1C(F)(F)F)S(C)(=O)=O`, the cell viability worked out at 96.4 ± 15%. As for `Cn1cc(-c2ccc3c(c2)CCN3C(=O)Cc2cccc(C(F)(F)F)c2)c2c(N)ncnc21`, the cell viability came out at 108 ± 18%. Same read-out and setting: the figure for `COc1ccc(Cl)cc1NC(=O)Nc1cc(C)nc2ccccc12` is 130 ± 17%; for `N#CCC(=O)NN` [Cyanoacetohydrazide] it is 109 ± 22%.

On to `NC(=O)c1ncn([C@@H]2O[C@H](CO)[C@@H](O)[C@H]2O)n1` [Ribavirin], for which the cell viability was found to be 106 ± 5.6%. Same read-out and setting: the figure for `O=C1NC(=O)/C(=C/c2ccc3c(c2)OCO3)S1` is 112 ± 8%; for `O=C(NC(NC(=S)Nc1ccc(F)c([N+](=O)[O-])c1)C(Cl)(Cl)Cl)C(c1ccccc1)c1ccccc1` (configuration not stated) it is 104.1 ± 0.92%. Turning to `CC[C@@H]1C(=O)N(C)c2cnc(Nc3ccc(C(=O)N[C@H]4CC[C@H](N5CCN(CC6CC6)CC5)CC4)cc3OC)nc2N1C(C)C` [Volasertib (BI 6727)], the cell viability was 117 ± 15%. Still for that read-out and setting: the figure for `Cn1cnc2nc(NCCO)nc(NCc3ccccc3)c21` [Iso-Olomoucine] is 113 ± 9.7%; for `COC1=CC(=O)c2ccccc2C1=O` [2-Methoxy-1,4-naphthoquinone] it is 98.6 ± 9.1%; for `N#Cc1c(O)c2c(-c3ccc(-c4ccccc4O)cc3)csc2[nH]c1=O` it is 93.9 ± 14%.

Regarding `Cc1cnc(-c2cnc(NCCNc3ccc(C#N)cn3)nc2-c2ccc(Cl)cc2Cl)[nH]1`, the cell viability is 105% and 110%. On to `Nc1ncnc2n[nH]c(Nc3ccc(F)cc3)c12`, for which the cell viability is 105 ± 3.4%.

As to `C[N+](C)(C)CC(=O)O` [Betaine hydrochloride], the cell viability is 101 ± 9.6%. Consider `COc1cc2nccc(Oc3ccc(NC(=O)NC4CC4)c(Cl)c3)c2cc1C(N)=O` [Lenvatinib (E7080)], for which the cell viability turned out to be 123 ± 14%. For the compound `C=CC(=O)Nc1cccc(Nc2nc(Nc3ccc(Oc4ccnc(C(=O)NC)c4)cc3)ncc2F)c1`, the cell viability amounted to 108 ± 9.3%. The same measure, in the same setting: the figure for `Cc1ccc(-n2nc(C(C)(C)C)cc2NC(=O)Nc2ccc(OCCN3CCOCC3)c3ccccc23)cc1` [Doramapimod] is 98.1 ± 1.1%; for `C[C@@H]1CCN(C(=O)CC#N)C[C@@H]1N(C)c1ncnc2[nH]ccc12` it is 99.7% and 105%.

On to `Nc1nc(N)c2nc(-c3cccc(O)c3)c(-c3cccc(O)c3)nc2n1`, for which the cell viability turned out to be 120 ± 11%. Same read-out and setting: the figure for `O=c1cc(N2CCOCC2)oc2c1ccc1ccccc12` is 103% and 110%; for `O=C(Nc1ccc(OC(F)(F)F)cc1)c1sccc1NCc1ccnc2ccccc12` it is 109 ± 6%. For the compound `COc1cc2ncnc(Nc3ccc(F)c(Cl)c3)c2cc1NC(=O)/C=C/CN1CCCCC1`, the cell viability was 108 ± 1.3%.

Regarding `Cc1cn(-c2cc(NC(=O)c3ccc(C)c(Nc4nccc(-c5cccnc5)n4)c3)cc(C(F)(F)F)c2)cn1` [Nilotinib], the cell viability is 108 ± 16%.

Take `C=C(C)[C@@H]1CC[C@]2(C)CC[C@]3(C)[C@H](CC[C@@H]4[C@@]5(C)CC[C@H](O)C(C)(C)[C@@H]5CC[C@]43C)[C@@H]12` [Lupeol]: the cell viability came out at 94.9 ± 1.2%.
